Assay results taken from PubChem BioAssay (Tox21).
Unmarked numbers belong to inactive results. Results filed as inconclusive are left out. A call without a number means that no potency is given here. The source made the active and inactive calls. The call rests on the fitted dose curve.

Biological target: Acetylcholinesterase (Homo sapiens) (UniProt P22303)
Test: Acetylcholinesterase (AChE) small molecule antagonists: fluorescence cell-based qHTS assay (AID 1347398); further: nearly all actives have a fitted effect of over 50% in size
Settings: SH-SY5Y cells; Potency: AChE activity; outcome: AChE activity; series mostly up to 115 µM
In short: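 Thiocholine generated from acetylthiocholine by SH-SY5Y cell AChE is detected with Thiolite Green (Ex/Em 490/520 nm) after 40 min at room temperature, following 30 min compound pretreatment at 37 C.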

Sequence of Acetylcholinesterase (Homo sapiens) (P22303 whole entry, looked up): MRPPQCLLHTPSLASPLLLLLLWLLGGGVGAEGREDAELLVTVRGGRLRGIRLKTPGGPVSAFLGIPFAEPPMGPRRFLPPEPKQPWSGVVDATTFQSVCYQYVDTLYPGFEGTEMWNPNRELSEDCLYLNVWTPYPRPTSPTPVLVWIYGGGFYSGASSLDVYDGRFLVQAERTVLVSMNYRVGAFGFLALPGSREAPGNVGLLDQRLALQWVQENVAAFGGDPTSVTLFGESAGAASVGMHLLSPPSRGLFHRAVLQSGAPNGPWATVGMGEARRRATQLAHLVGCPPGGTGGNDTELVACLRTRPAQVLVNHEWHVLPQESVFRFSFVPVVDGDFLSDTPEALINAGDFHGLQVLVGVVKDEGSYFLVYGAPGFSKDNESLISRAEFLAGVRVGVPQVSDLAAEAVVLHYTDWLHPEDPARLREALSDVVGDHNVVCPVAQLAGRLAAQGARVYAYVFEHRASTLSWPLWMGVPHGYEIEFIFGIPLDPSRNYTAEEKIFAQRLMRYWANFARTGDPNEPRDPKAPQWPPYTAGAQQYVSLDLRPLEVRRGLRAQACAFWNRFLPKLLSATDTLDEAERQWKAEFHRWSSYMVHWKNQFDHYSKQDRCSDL

SMILES	Potency	activity change, negative = inhibition
CCO[Si](CCCNC(N)=O)(OCC)OCC	inactive	–
CCCCCCCC/C=C\CCCCCCCC(=O)OC	inactive	–
CC1OC1C1CCC2(C)OC2C1 (stereo not given)	inactive	–
CO[Si](OC)(OC)c1ccccc1	inactive	–
CN(CCOc1ccc(CC2SC(=O)NC2=O)cc1)c1ccccn1 (stereo not given)	inactive	–
CC(C)(C)C1CCC(O)CC1 (stereo not given)	inactive	–
FC(F)(F)C(F)(F)C(F)(F)C(F)(F)C(F)(F)C(F)(F)C(F)(F)C(F)(F)C(F)(F)C(F)(F)F	–	1.44% [at 10.5 µM]
CCc1cccc(C)c1N(C(=O)CS(=O)(=O)O)C(C)COC (stereo not given)	inactive	–
COc1ccc(CCC(C)=O)cc1	inactive	–
C[C@]1(Cn2ccnn2)[C@H](C(=O)O)N2C(=O)C[C@H]2S1(=O)=O	inactive	–
COC(=O)C1=C(C)NC(C)=C(C(=O)OCC(C)C)C1c1ccccc1[N+](=O)[O-] (stereo not given)	inactive	–
CCCC(CCC)(C(=O)OCC)C(=O)OCC	inactive	–
O=C(NCCCN1CCOCC1)c1ccc(Cl)cc1	inactive	–
CCOC(=O)CCCCCCCCC(=O)OCC	inactive	–
OC[C@@H](O)C(O)[C@@H](O)CO (stereo not given in full)	inactive	–
COc1c2ccoc2cc2oc(=O)ccc12	inactive	–
CN(C)[C@@H]1C(=O)C(C(=O)NCN2CCCC2)=C(O)[C@@]2(O)C(=O)C3=C(O)c4c(O)cccc4[C@@](C)(O)C3C[C@@H]12 (stereo not given in full)	inactive	–
CCCCC(CC)COCC1CO1 (stereo not given)	inactive	–
CCN1CCN(c2cc(-c3ccc(F)cc3)c3c(n2)CCCCCC3)CC1	–	7.25% [at 23.8 µM]
O=C(OCCOCCOC(=O)c1ccccc1)c1ccccc1	inactive	–

SMILES	Potency	activity change, negative = inhibition
CC(C)CC(C)CC(O)CC(C)C (stereo not given)	inactive	–
Nc1c(I)cc(I)c(C(=O)N(CCC(=O)O)c2ccccc2)c1I	inactive	–
CC(CCC(=O)O)C(=O)O (stereo not given)	inactive	–
Nc1nc2c(ncn2COCCO)c(=O)[nH]1	inactive	–
Cc1ccc(C)c([N+](=O)[O-])c1	inactive	–
C=COCC(C)C	inactive	–
O=C(O)c1ccc(S(=O)(=O)O)cc1C(=O)O	inactive	–
Cc1ccccc1Br	inactive	–
CC(CC(C#N)(c1ccccc1)C(C)C)N(C)C (stereo not given)	inactive	–
CCCc1ccc(O)cc1	inactive	–
CC1=C(C(=O)OC(C)C)C(c2cccc([N+](=O)[O-])c2)C(C(=O)OC2CN(C(c3ccccc3)c3ccccc3)C2)=C(N)N1 (stereo not given)	inactive	–
O=[N+]([O-])c1ccccc1CCO	inactive	–
CO[C@@]1(NC(=O)CSCC#N)C(=O)N2C(C(=O)O)=C(CSc3nnnn3C)CS[C@@H]21	inactive	–
CC(C)Cn1cnc2c1c(=O)n(C)c(=O)n2C	inactive	–
CC(CCc1ccccc1)NCC(O)c1ccc(O)c(C(N)=O)c1 (stereo not given)	inactive	–
OC[C@H]1O[C@@H](n2cnc3c(=S)nc[nH]c32)[C@H](O)[C@@H]1O	inactive	–
C[Si](NC1CCCCC1)(NC1CCCCC1)NC1CCCCC1	inactive	–
C[C@@H]1C[C@H]2[C@@H]3CCC4=CC(=O)C=C[C@]4(C)[C@@]3(F)[C@@H](O)C[C@]2(C)[C@H]1C(=O)CO	inactive	–
CN(C)C=O	inactive	–
CC1(C)CC(N)CC(C)(CN)C1 (stereo not given)	inactive	–

Biological target: Acetylcholinesterase (Homo sapiens) (UniProt P22303)
Test: Acetylcholinesterase (AChE) small molecule antagonists: enzyme-based qHTS assay with human liver microsomes (AID 1347399); further: nearly all actives have a fitted effect of over 60% in size
Settings: Potency: qHTS inhibition; outcome: qHTS inhibition; series mostly up to 115 µM
In short: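 Recombinant human AChE (50 mU/mL in the enzyme mix) and human liver microsomes (0.25 mg/mL final) were preincubated with compound and NADPH (0.25 mg/mL final) for 30 min at 37 C. Acetylthiocholine/DTNB was then added; thiocholine was read colorimetrically after 10 min at room temperature.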

SMILES	Potency	activity change, negative = inhibition
CCO[Si](CCCNC(N)=O)(OCC)OCC	inactive	–
CCCCCCCC/C=C\CCCCCCCC(=O)OC	inactive	–
CC1OC1C1CCC2(C)OC2C1 (stereo not given)	inactive	–
CO[Si](OC)(OC)c1ccccc1	inactive	–
CN(CCOc1ccc(CC2SC(=O)NC2=O)cc1)c1ccccn1 (stereo not given)	inactive	–
CC(C)(C)C1CCC(O)CC1 (stereo not given)	inactive	–
FC(F)(F)C(F)(F)C(F)(F)C(F)(F)C(F)(F)C(F)(F)C(F)(F)C(F)(F)C(F)(F)C(F)(F)F	–	1.12% [at 10.5 µM]
CCc1cccc(C)c1N(C(=O)CS(=O)(=O)O)C(C)COC (stereo not given)	inactive	–
COc1ccc(CCC(C)=O)cc1	inactive	–
C[C@]1(Cn2ccnn2)[C@H](C(=O)O)N2C(=O)C[C@H]2S1(=O)=O	inactive	–
COC(=O)C1=C(C)NC(C)=C(C(=O)OCC(C)C)C1c1ccccc1[N+](=O)[O-] (stereo not given)	inactive	–
CCCC(CCC)(C(=O)OCC)C(=O)OCC	inactive	–
O=C(NCCCN1CCOCC1)c1ccc(Cl)cc1	inactive	–
CCOC(=O)CCCCCCCCC(=O)OCC	inactive	–
OC[C@@H](O)C(O)[C@@H](O)CO (stereo not given in full)	inactive	–
COc1c2ccoc2cc2oc(=O)ccc12	inactive	–
CN(C)[C@@H]1C(=O)C(C(=O)NCN2CCCC2)=C(O)[C@@]2(O)C(=O)C3=C(O)c4c(O)cccc4[C@@](C)(O)C3C[C@@H]12 (stereo not given in full)	inactive	–
CCCCC(CC)COCC1CO1 (stereo not given)	inactive	–
CCN1CCN(c2cc(-c3ccc(F)cc3)c3c(n2)CCCCCC3)CC1	–	-1.12% [at 23.6 µM]
O=C(OCCOCCOC(=O)c1ccccc1)c1ccccc1	inactive	–

SMILES	Potency	activity change, negative = inhibition
CC(C)CC(C)CC(O)CC(C)C (stereo not given)	inactive	–
Nc1c(I)cc(I)c(C(=O)N(CCC(=O)O)c2ccccc2)c1I	inactive	–
CC(CCC(=O)O)C(=O)O (stereo not given)	inactive	–
Nc1nc2c(ncn2COCCO)c(=O)[nH]1	inactive	–
Cc1ccc(C)c([N+](=O)[O-])c1	inactive	–
C=COCC(C)C	inactive	–
O=C(O)c1ccc(S(=O)(=O)O)cc1C(=O)O	inactive	–
Cc1ccccc1Br	inactive	–
CC(CC(C#N)(c1ccccc1)C(C)C)N(C)C (stereo not given)	inactive	–
CCCc1ccc(O)cc1	inactive	–
CC1=C(C(=O)OC(C)C)C(c2cccc([N+](=O)[O-])c2)C(C(=O)OC2CN(C(c3ccccc3)c3ccccc3)C2)=C(N)N1 (stereo not given)	inactive	–
O=[N+]([O-])c1ccccc1CCO	inactive	–
CO[C@@]1(NC(=O)CSCC#N)C(=O)N2C(C(=O)O)=C(CSc3nnnn3C)CS[C@@H]21	inactive	–
CC(C)Cn1cnc2c1c(=O)n(C)c(=O)n2C	inactive	–
CC(CCc1ccccc1)NCC(O)c1ccc(O)c(C(N)=O)c1 (stereo not given)	inactive	–
OC[C@H]1O[C@@H](n2cnc3c(=S)nc[nH]c32)[C@H](O)[C@@H]1O	inactive	–
C[Si](NC1CCCCC1)(NC1CCCCC1)NC1CCCCC1	inactive	–
C[C@@H]1C[C@H]2[C@@H]3CCC4=CC(=O)C=C[C@]4(C)[C@@]3(F)[C@@H](O)C[C@]2(C)[C@H]1C(=O)CO	inactive	–
CN(C)C=O	inactive	–
CC1(C)CC(N)CC(C)(CN)C1 (stereo not given)	inactive	–
